# PubChem BioAssay AID686979 (National Center for Advancing Translational Sciences (NCATS), 2013)
# Several values for one entry are separate records, joined by “and”; a condition that tells them apart may be missing. Equal entries are not always repeated. Out of some 420,000 compounds screened, about 50,000 (12%) were called active. Roughly 26% stayed inconclusive and do not appear here. Shown is part of a subset that was picked to be rich in actives. Unmarked numbers belong to inactive results. The call rests on the fitted dose curve; in most records, active means well fitted inhibition curve with a large enough effect; inconclusive means small, poorly fitted or top-dose-only effect; inactive means flat fitted curve, though single readings scatter.
# Experiment: qHTS for Inhibitors of human tyrosyl-DNA phosphodiesterase 1 (TDP1): qHTS in cells in presence of CPT; further: nearly all actives have a fitted effect of over 55% in size
# Settings: chicken DT40 Tdp1-/-;hTDP1 cells + 20 nM CPT, ATP luminescence, 48 h; series mostly up to 46.2 µM; activity change, negative = growth inhibition: at the top concentration
# From the text: Human tyrosyl-DNA phosphodiesterase 1 (TDP1) is a novel repair gene, and we propose to use it as a new target for anticancer drug development. TDP1 is not an essential protein, but under treatment with topoisomerase I poison (camptothecin: CPT), TDP1 works as a critical factor for cell survival. To directly identify novel TDP1 inhibitors active in a cellular environment, we have knocked-out the Tdp1 gene in chicken DT40 cells (Tdp1-/-) and generated a complemented counterpart cells that contains a stable transfection of the human TDP1 gene (Tdp1-/-;hTDP1 cells). For the primary screen, Tdp1-/-;hTDP1 cells will be exposed to small molecules in the presence or absence of CPT, and their growth kinetics will be evaluated after 48 hours by measuring ATP activity. […] The hit compounds will then be evaluated in the presence or absence of CPT using Tdp1-/- cells. […] In tertiary assays, biochemical gel-based assays will be used to assess whether the hit compounds specifically target TDP1. To this end, we have screened this cell line against the MLSMR in two primary screens. In one screen we add CPT and in the other we screen in the absence of CPT; this AID represents the screen where CPT was present. NIH Chemical Genomics Center [NCGC] NIH Molecular Libraries Probe Centers Network [MLPCN] MLPCN Grant: MH095538 Assay Submitter (PI): Yves Pommier, NCI
# DT40-hTDP1 cells with 20 nM Camptothecin (add 20 microL of 1 mM CPT stock in 1 L of cell culture medium) were dispensed at 400 cells/5microL/well in tissue culture treated 1536-well white wall/solid bottom assay plates (Greiner Bio-One North America, NC, U.S.A.) using a Multidrop Combi 8 channel dispenser (Thermo Fisher, Waltham, MA, USA). 23 nL compounds and controls were transferred using the pin tool (Kalypsys, San Diego, CA, USA) to the assay plates. The assay plates were then incubated at 37 masculineC for a minimum 48 hr. Three microL of Cell Titer Glo solution was added to the plates and incubated at RT in dark for 30 min. Luminescence was read using ViewLux (Perkin Elmer) with 1 sec exposure slow speed, high gain and 2x binning.
# On the % scale 0 is the no-effect control and ±100 the full control effect; potency means the concentration at half of the fitted maximal effect.
Compound,Potency,"activity change, negative = growth inhibition"
Cc1cccc(NC(=O)CCN2CC(C)CC(C)C2)c1 (configuration not stated),–,-19.3%
O=C(CSc1n[nH]c(-c2ccccc2)n1)N1CCCCC1,–,-17%
COc1cc(C2NC(=O)NC(c3ccccc3)=C2C(C)=O)c(Br)cc1OCC(N)=O (configuration not stated),–,-2.61%
CCOc1ccc(S(=O)(=O)N2CCC(c3ccccc3)CC2)cc1C(=O)O,–,3%
CCOc1ncccc1C(=O)Nc1ccc2c(c1)OCCO2,inactive,–
CC(=O)C[C@H](O)CC(=O)[C@@H]1OC(=O)[C@@H](C)C/C=C\Cc2ccccc21,–,1.45%
CCc1ccc(CNC(=O)C2CCN(c3nnc(C)c4c(C)n(-c5ccc(C)cc5)nc34)CC2)cc1,5.17 µM (active) and 16.4 µM (active),–
CC(OC(=O)CN1C(=O)c2ccccc2C1=O)C(=O)c1ccccc1 (configuration not stated),–,-3.02%
O=C(NCCCN1CCOCC1)C1CCCN(S(=O)(=O)N2CCCCC2)C1 (configuration not stated),–,-7.98%
Cc1ccc(S(=O)(=O)N(CC(=O)Nc2ccc(Cl)cc2Cl)c2ccccc2C)cc1,18.4 µM (active),–
C=CCN(CC=C)C(=O)COC(=O)c1n[nH]c2ccccc12,–,-1.43%
CC(=O)NC(CC(=O)Nc1nccs1)c1ccccc1 (configuration not stated),–,-13%
Cc1[nH]c2ccccc2c1C(=O)CN1CCCC(C)C1 (configuration not stated),–,4.31%
CCN(CC)S(=O)(=O)c1ccc(N2CCOCC2)c(C(=O)O)c1,–,0.809%
CC1CCCN(C(=O)CN2C(=O)c3ccccc3S2(=O)=O)C1 (configuration not stated),–,-12.1%
CN(C)CC(C)(C)CNC(=O)c1cc(Br)cc(Br)c1O,–,-3.33%
Cc1[nH]nc(-c2ccc(OCc3cnn(-c4ccccc4)c3)cc2O)c1Oc1ccc(Cl)cc1,18.4 µM (active),–
O=C(OCN1C(=O)c2ccccc2C1=O)/C(=C\c1ccco1)NC(=O)c1ccccc1,–,1.01%
COc1ccc(S(=O)(=O)NCCCCOc2ccc(Cl)cc2)cc1,10.3 µM (active),–
COc1ccc(NC(=O)N(C)C[C@@H]2OCc3cn(nn3)CCCC(=O)N([C@H](C)CO)C[C@H]2C)c(OC)c1,–,-5.76%
CCOc1ccc(-c2nnn(CC(=O)N3CCN(c4ccc(F)cc4)CC3)n2)cc1OCC,–,0.386%
CCOC(=O)c1cc(OC(=O)c2ccccc2Cl)n(-c2ccccc2)n1,–,-13.5%
O=C(CN1Cc2ccccc2OC(c2ccccc2)C1)N1CCCCC1c1cccnc1 (configuration not stated),–,-0.761% [at 9.04 µM]
CCCN(CCC)CCNC(=O)c1ccc2c(c1)NC(=O)C(CS(=O)(=O)Cc1cccc(Br)c1)N2 (configuration not stated),–,-21.3%
CN(C)c1ccc(/C=C/c2sc3ccccc3[n+]2CCCCBr)cc1,0.316 µM (active),–
O=C(OCC(=O)N1CCCCCC1)c1cccc(Cl)c1Cl,–,-1.2%

Compound,Potency,"activity change, negative = growth inhibition"
C=CCn1c(SCC(=O)CC(=O)OCC)nc2cc(C(=O)N3CCC(C(N)=O)CC3)ccc2c1=O,–,22.1%
COc1ccc(CNC(=O)CN(c2ccc(OC)c(Cl)c2)S(=O)(=O)c2ccc(C)cc2)cc1,25.9 µM (active),–
CCOC(=O)c1c(-c2ccc(-c3ccccc3)cc2)csc1NC(=O)CCC(=O)O,–,-2.59%
CCCc1c(C(=O)N/N=C(\C)CCc2ccc(OC)cc2)nnn1-c1nonc1N,–,-9%
Cc1ccc(NC(=O)CCCNC(=O)c2ccc(Cl)cc2)cc1S(=O)(=O)N1CCOCC1,–,-28.1%
Cn1sc(=O)c2cc(S(=O)(=O)NC3CC3)ccc21,2.91 µM (active),–
O=C(c1ccc2c(c1)C(=O)N(c1ccc(Cl)cc1)C2=O)N1CCN(c2ccccn2)CC1,–,-5.02%
COc1ccc(-c2csc(NC(=O)c3ccc(N4C(=O)CCC4=O)cc3)n2)cc1OC,–,-0.306%
CCC(C)(C)NC(=O)C1c2ccccc2Oc2ccccc21,–,1.24%
O=C1/C(=C/c2ccc(F)cc2)SC(=S)N1CCCC(=O)N1CCCCC1CCO (configuration not stated),16.4 µM (active),–
Cc1ccnc(SC2CC(=O)N(c3ccccc3)C2=O)n1 (configuration not stated),–,-4.69%
CC(Sc1nnc(C2CC2)n1C1CC1)C(=O)Nc1ccc(C(N)=O)cc1 (configuration not stated),–,-11.7%
CC(C)(C)OC(=O)C[C@@H]1C/C=C\C[C@@H](CC(=O)NCCO)C(=O)N[C@H](Cc2c[nH]c3ccccc23)COC1=O,–,-1.37%
CC(C)C(=O)NCC(c1cccs1)S(=O)(=O)c1ccc(F)cc1 (configuration not stated),–,-12.7%
O=C(CSc1ccsc1[N+](=O)[O-])N1CCCCC1,–,5.2%
O=C(c1cccc(Cn2cccn2)c1)N1CCOc2c(cc(-c3csc4ccccc34)cc2OC2CCOC2)C1 (configuration not stated),18.4 µM (active),–
O=C(NCc1cccnc1)c1ccc2nc([C@@H]3O[C@H](CO)[C@H](O)[C@H](O)[C@H]3O)[nH]c2c1,–,17.8%
Cc1ccc(C(=O)N2CCc3cc(CNC(=O)c4ccc(Br)cc4)ccc32)cc1,–,-84.3%
O=C(CSc1nnc(-c2c[nH]c3ccccc23)o1)c1ccccc1,–,-3.09%
O=C(/C=C/c1cccc(F)c1)NC1CC1,–,14.9%
COc1cc(NS(=O)(=O)c2ccccc2)ccc1-n1nc(C)cc1C,–,-9.7%
C=CCOC(=O)C1=C[C@H](c2ccc(Br)cc2)C[C@H](OCCCCO)O1,–,-10.5%
CCOC(=O)C1CCN(CCC(=O)Nc2cccc(C)c2)CC1,–,-5.96%
CS(=O)(=O)N1CCCC(C(=O)Nc2ccccc2C(F)(F)F)C1 (configuration not stated),–,0.592%
O=C(CCN1C(=O)c2ccncc2C1=O)Nc1cc(F)ccc1F,–,-2.86%
Cc1cc(S(=O)(=O)NCc2ccccn2)c(Cl)cc1Cl,–,-2.32%
